# Source: PubChem BioAssay
# This is a sample that favours compounds with a hit; in the whole collection about 2.6% have one here.
# aDG glyco act = alpha-DG glycosylation activation; activation, % at 10 µM; actives 0.22% (n = 360,000); AID 624168; Pro5-aDG cells, alpha-DG glycosylation AlphaScreen (IIH6); 0% Pro5, 100% B10-LARGE cell signal;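 active means activation of at least 8% versus controls, or a plate z-score of at least 8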;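 further: Pro5 are CHO cells carrying HIG-tagged alpha-DG that lacks glycosylation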
# LGR2 antag = blocks bursicon-induced cAMP signaling via Drosophila LGR2; HEK293 LGR2, CRE-luciferase, bursicon-stimulated, 4 h; inhibition, % at 9.99 µM; actives 0.35% (n = 380,000); AID 720647;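 active means drop in luminescence signal, shown as inhibition above about 50% in the replicate tests, limit read from the data, passing the limit was not always enough; inconclusive means probably only some replicates passing the limit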;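 further: agonist challenge used bursicon conditioned medium at about half maximal strength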
# HSP90 refold inh = HSP90 refolding inhibition in rabbit reticulocyte lysate. luciferase refolding luminescence, 3 h. inhibition, % at 5.6 µM. actives 0.91% (n = 290,000). AID 1789;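 active means inhibition above the screen-wide mean plus 3 SD, computed separately per campaign, cut at about 16% in these data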;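 further: 0% = DMSO wells and 100% = 60 µM geldanamycin wells; inhibitors lower the luminescence because luciferase stays unfolded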
# TROY NFkB inh = blocks TROY-dependent signaling in reporter cells. Q293 LMP1-TROYcd NF-kB luciferase reporter, 4 h. inhibition, % at 10 µM. actives 0.98% (n = 360,000). AID 1347056;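 active means compounds whose plate-normalised and pattern-corrected inhibition of the luciferase reporter signal at the single screening dose is 50% or more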
# LMP1 NFkB inh = reduces LMP1-driven NF-kappaB luciferase signal | LMP1-induced NF-kappaB luciferase reporter cells, luminescence | inhibition, % at 12.5 µM | actives 0.69% (n = 350,000); in the data active means inhibition above about 41%; inconclusive means no clear call, values can overlap the other calls;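 further: 0% = neutral control wells and 100% = reference inhibitor control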
# TWEAK-Fn14 inh = TWEAK-Fn14 signaling inhibition | inhibition, % at 10 µM | actives 2% (n = 360,000) | TWEAK-stimulated Fn14 reporter cells, luciferase luminescence, 8 h; in the data active means inhibition above about 50%
# * marks the source's active call; other numbers are inactive results; ? = inconclusive; / = no result shown; ! = a repeat was not active.
SMILES,aDG glyco act,LGR2 antag,HSP90 refold inh,TROY NFkB inh,LMP1 NFkB inh,TWEAK-Fn14 inh
C[C@@H]1CN([C@@H](C)CO)C(=O)Cc2cc(NC(=O)CCCCCC(=O)Nc3ccccc3N)ccc2O[C@@H]1CN(C)Cc1ccccc1,/,14,/,/,/,/
NNC(=O)c1ccc2nc(-c3ccc(Br)cc3)cn2c1,0,-47,7,-34,-26,-65
C[C@H](CO)N1C[C@H](C)[C@@H](CN(C)Cc2ccc(C(F)(F)F)cc2)Oc2ccc(NS(=O)(=O)c3cn(C)cn3)cc2CC1=O,/,-20,/,/,/,/
O=C(c1cc(-c2cccc(O)c2)on1)N1CCOCC1,0,/,12,-23,-12,50
COC(=O)c1ccc(-c2ccc(C(c3c(C)[nH][nH]c3=O)c3c(C)[nH][nH]c3=O)o2)cc1,0,-3,15,13,-1,56*
CCOc1cc(/C=N/Nc2cccc(C(=O)O)c2)ccc1OCC(=O)N1CCCCC1,0,9,15,-3,-12,11
O=C(Nc1cccc2ccccc12)NC1Cc2ccccc2C1,0,-22,-8,57*,-5,89*
O=S(=O)(Nc1ccc(O)c2ccccc12)c1cccs1,2.7*,-37,8,28,-1,82*
CCN(CC)c1ccc(/C=N/NC(=O)c2ccco2)cc1,0,3,-1,16,-4,64*
COCC(=O)Nc1nc2ccc(C)cc2s1,0,/,17*,-17,4,23
O=C(O)c1ccc(N/N=C/c2cccc3cccnc23)cc1,0,-42,8,-32,-18,61*
CN(C)CCCN(Cc1cc2cc3c(cc2[nH]c1=O)OCO3)C(=S)Nc1cccc(Cl)c1,1,/,-1,51*,4,28
CC(C)c1cn(CC[C@H]2CC[C@@H](NC(=O)C3CCC3)[C@H](CO)O2)nn1,/,4,/,/,/,/
O=C(NCCc1ccccc1)C(c1cccs1)N(C(=O)CCl)c1ccc(Cl)cc1 (stereo not drawn),0,10,1,-22,-4,64*
Oc1[nH]c2ccc(Br)cc2c1N=NC(=S)Nc1ccc(F)cc1,1,1,1,-3,13,63*
Cc1c([N+](=O)[O-])c2ccc(O)cc2n1-c1ccccc1,0,-7,0,32,35,56*
O=C(Nc1ccc(OCC(F)(F)C(F)F)c(C(F)(F)F)c1)c1ccc(Cl)cc1,1,/,1,52*,38,77*
Oc1ccc(C=NNc2nc3ccccc3s2)c(O)c1,1,?,/,3,-11,60*
O=C(Nc1ccc(Cl)cn1)c1cc2ccccc2o1,0,/,6,10,-13,46
CCOC(=O)[C@]12CCCC=C1N(Cc1cccc3ccccc13)C(=O)[C@H](CC(=O)NCc1ccc(OC)c(OC)c1)C2,0,40*,/,37,/,38
COCCN(C(=O)c1csnn1)C(C(=O)NC1CCCC1)c1ccccc1F (stereo not drawn),0,-3,1,17,-4,66*
CC1=C(C(=O)OCC(C)C)C(c2ccccc2Cl)NC(=O)N1C (stereo not drawn),0,5,-2,-11,-5,-24
C[C@H](CO)N1C[C@H](C)[C@H](CN(C)C(=O)CN2CCOCC2)Oc2ncc(C3=CCCCC3)cc2C1=O,/,2,/,/,/,/
COc1ccc(CNC(=S)Nc2ccc(Br)cc2)cc1,0,5,2,21,-8,64*
O=C(C[C@@H]1CC[C@H](NC(=O)Nc2ccccc2F)[C@H](CO)O1)NCc1ccc(F)cc1,/,-6,/,/,/,/
SMILES,aDG glyco act,LGR2 antag,HSP90 refold inh,TROY NFkB inh,LMP1 NFkB inh,TWEAK-Fn14 inh
O=C(C[C@@H]1CC[C@H]2[C@@H](COC[C@@H](O)CN2CC2CCOCC2)O1)NCC1CCCCC1,/,1,/,/,/,/
CC(C)NC(=O)N(C)C[C@@H]1Oc2ccc(NC(=O)Nc3ccc4c(c3)OCO4)cc2C(=O)N([C@@H](C)CO)C[C@H]1C,/,7,/,/,/,/
CN(C)C(=O)c1cccc(-c2ccc([C@@H]3[C@H]4CN(C(=O)C5CCCCC5)CC(=O)N4[C@H]3CO)cc2)c1,/,-8,/,/,/,/
C[C@H](CO)N1C[C@H](C)[C@@H](CN(C)Cc2ccc(-c3ccccc3)cc2)Oc2ccc(N(C)C)cc2C1=O,/,-2,/,/,/,/
COc1ccc(-c2nc(CS(=O)CC(=O)NCc3ccco3)c(C)o2)cc1 (stereo not drawn),0,-7,-2,7,-5,26
Nc1nc(Cl)cc(NCCc2ccc(O)cc2)n1,0,-29,-1,2,25,-1
Cc1ccccc1N=C1SC(CC(=O)Nc2ccc3ccccc3c2)C(=O)N1Cc1ccccn1 (stereo not drawn),2,10,-4,27,-17,72*
O=C1C(=Cc2ccc(Cl)cc2)CCc2ccccc21,0,-1,/,54*,/,70*
CO[C@H]1CN(C)C(=O)c2cc(NC(=O)C3CCCCC3)ccc2OC[C@@H](C)N(Cc2nccs2)C[C@H]1C,/,9,/,/,/,/
CS(=O)(=O)N(CC(=O)NC1CCCCC1)Cc1ccc(F)cc1,0,-9,0,-9,4,-12
Cc1ccc(S(=O)(=O)Nc2ccc3c(c2)CC(=O)N([C@@H](C)CO)C[C@H](C)[C@@H](CN(C)S(=O)(=O)c2ccc(Cl)cc2)O3)cc1,/,-11,/,/,/,/
CCc1ccc(C2=NNC(=Nc3cccc(S(=O)(=O)N(C)C)c3)SC2)cc1,1,/,-1,28,-3,72*
COc1cc(/C=N/NC(=S)Nc2cccc(C(=O)O)c2)ccc1O,0,91*,9,-60,74*,-16
C[C@@H]1CN([C@H](C)CO)C(=O)CCCn2cc(nn2)CO[C@H]1CN(C)Cc1ccncc1,/,7,/,/,/,/
O=C(Cc1cccnc1)N1CC(=O)N2[C@H](CO)[C@H](c3ccc(C#CC4CCCCC4)cc3)[C@H]2C1,/,4,/,/,/,/
CCOC(=O)Cc1ccc(Nc2nc(NC)nc3ccsc23)cc1,1,-52,/,1,/,-9
COc1ccc(CN2CCN(Cc3ccc4ccccc4c3)CC2)cc1OC,0,5,-2,18,11,-4
O=C1C=C(NCCc2cc(Br)c(O)c(Br)c2)C(=O)c2ncccc21,0,74*,/,38,18,94*
CC(C)CC#Cc1cnc2c(c1)C(=O)N([C@H](C)CO)C[C@H](C)[C@H](CN(C)Cc1ccc3c(c1)OCO3)O2,/,1,/,/,/,/
O=C(Nc1cccc(-c2ccc(N3CCOCC3)nn2)c1)c1ccccc1,0,-28,/,-70,-18,-34
c1ccc(CNc2ncnc3ccccc23)cc1,5,29,2,28,22,52*!
COC(=O)c1cc(OC)c(OC)cc1NCC(=O)Nc1ccc(OC)c(OC)c1,0,-13,0,8,-2,-19
CNC(=S)Nc1ccc(Br)cc1,0,3,-1,61*,11,32
